# Shown is part of a subset that was picked to be rich in the strongest signals.
# Columns and labels:
# Test in all cases: glycan array binding signal (z-score within array); higher = stronger binding
# Conditions in all cases: glycan notation: IUPAC condensed, linker removed
# [1] = molecular target: Fuc(a1-2)Gal(b1-3)GlcNAc(b1-2)Man(a1-3)[Fuc(a1-2)Gal(b1-3)GlcNAc(b1-2)Man(a1-6)]Man(b1-4)GlcNAc(b1-4)GlcNAc
# Procedure, shortened: (§1)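 The binding signal is a Z-score computed within each array and averaged over linkers. Arrays of the same protein sequence at different concentrations or buffers were also averaged together. Data originate from 3228 arrays in the Consortium for Functional Glycomics database, kept only where the protein sequence was available.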
# [2] = molecular target: Fuc(a1-2)Gal(b1-4)Glc
# Procedure, shortened: as §1
# [3] = molecular target: Fuc(a1-2)Gal(b1-4)GlcNAc(b1-3)[Fuc(a1-2)Gal(b1-4)GlcNAc(b1-6)]GalNAc
# Procedure, shortened: as §1
# [4] = molecular target: Fuc(a1-2)Gal6S(b1-3)GlcNAc6S
# Procedure, shortened: as §1
# [5] = molecular target: Fuc(a1-2)[Gal(a1-3)]Gal(b1-4)[Fuc(a1-3)]GlcNAc
# Procedure, shortened: as §1
# [6] = molecular target: Fuc(a1-2)[GalNAc(a1-3)]Gal(b1-3)GlcNAc(b1-3)GalNAc
# Procedure, shortened: as §1
# [7] = molecular target: Fuc(a1-2)[GalNAc(a1-3)]Gal(b1-4)Glc
# Procedure, shortened: as §1
# [8] = molecular target: Fuc(a1-2)[GalNAc(a1-4)]Gal(b1-4)GlcNAc
# Procedure, shortened: as §1
# [9] = molecular target: Fuc(a1-3)[Gal(b1-4)]GlcNAc(b1-6)GalNAc
# Procedure, shortened: as §1
# [10] = molecular target: Gal(b1-4)GlcNAc(b1-2)Man(a1-3)[Gal(b1-4)GlcNAc(b1-2)Man(a1-6)]Man(b1-4)GlcNAc(b1-4)[Fuc(a1-6)]GlcNAc
# Procedure, shortened: as §1
# [11] = molecular target: Gal(b1-4)GlcNAc(b1-2)Man(a1-3)[GlcNAc(b1-4)][Gal(b1-4)GlcNAc(b1-2)Man(a1-6)]Man(b1-4)GlcNAc(b1-4)GlcNAc
# Procedure, shortened: as §1
# [12] = molecular target: Gal(b1-4)GlcNAc(b1-2)[Gal(b1-4)GlcNAc(b1-6)]Man(a1-6)[GlcNAc(b1-4)][Gal(b1-4)GlcNAc(b1-2)Man(a1-3)]Man(b1-4)GlcNAc(b1-4)GlcNAc
# Procedure, shortened: as §1
# [13] = molecular target: Gal(b1-4)GlcNAc(b1-3)Gal(b1-4)GlcNAc(b1-2)[Gal(b1-4)GlcNAc(b1-3)Gal(b1-4)GlcNAc(b1-6)]Man(a1-6)[Gal(b1-4)GlcNAc(b1-3)Gal(b1-4)GlcNAc(b1-2)Man(a1-3)]Man(b1-4)GlcNAc(b1-4)GlcNAc
# Procedure, shortened: as §1
# [14] = molecular target: Gal(b1-4)GlcNAc(b1-3)Gal(b1-4)GlcNAc(b1-3)Gal(b1-4)GlcNAc
# Procedure, shortened: as §1
# [15] = molecular target: Gal(b1-4)GlcNAc(b1-3)Gal(b1-4)GlcNAc(b1-3)Gal(b1-4)GlcNAc(b1-3)Gal(b1-4)GlcNAc(b1-2)Man(a1-3)[Gal(b1-4)GlcNAc(b1-3)Gal(b1-4)GlcNAc(b1-3)Gal(b1-4)GlcNAc(b1-3)Gal(b1-4)GlcNAc(b1-2)Man(a1-6)]Man(b1-4)GlcNAc(b1-4)[Fuc(a1-6)]GlcNAc
# Procedure, shortened: as §1
# [16] = molecular target: Gal(b1-4)GlcNAc(b1-3)[Gal(b1-4)GlcNAc(b1-6)]Gal(b1-4)GlcNAc
# Procedure, shortened: as §1
# [17] = molecular target: Gal(b1-4)GlcNAc(b1-3)[GlcNAc(b1-6)]Gal(b1-4)GlcNAc
# Procedure, shortened: as §1
# [18] = molecular target: GalNAc(b1-3)Gal(a1-4)Gal(b1-4)GlcNAc
# Procedure, shortened: as §1
# [19] = molecular target: GlcA(b1-6)Gal
# Procedure, shortened: as §1
# [20] = molecular target: GlcNAc(b1-3)Gal(b1-3)GalNAc
# Procedure, shortened: as §1
# [21] = molecular target: GlcNAc(b1-3)Gal(b1-4)GlcNAc(b1-3)Gal(b1-4)GlcNAc(b1-2)Man(a1-3)[GlcNAc(b1-3)Gal(b1-4)GlcNAc(b1-3)Gal(b1-4)GlcNAc(b1-2)Man(a1-6)]Man(b1-4)GlcNAc(b1-4)GlcNAc
# Procedure, shortened: as §1
# [22] = molecular target: GlcNAc(b1-3)Gal(b1-4)GlcNAc(b1-3)Gal(b1-4)GlcNAc(b1-3)Gal(b1-4)GlcNAc(b1-2)[GlcNAc(b1-3)Gal(b1-4)GlcNAc(b1-3)Gal(b1-4)GlcNAc(b1-3)Gal(b1-4)GlcNAc(b1-6)]Man(a1-6)[GlcNAc(b1-3)Gal(b1-4)GlcNAc(b1-3)Gal(b1-4)GlcNAc(b1-3)Gal(b1-4)GlcNAc(b1-2)Man(a1-3)]Man(b1-4)GlcNAc(b1-4)[Fuc(a1-6)]GlcNAc
# Procedure, shortened: as §1
# [23] = molecular target: GlcNAc(b1-4)GlcNAc(b1-4)GlcNAc(b1-4)GlcNAc(b1-4)GlcNAc(b1-4)GlcNAc
# Procedure, shortened: as §1
# [24] = molecular target: Man(a1-3)[Man(a1-6)]Man(a1-6)[Man(a1-3)]Man
# Procedure, shortened: as §1
# [25] = molecular target: Neu5Ac(a2-3)Gal(b1-4)GlcNAc(b1-2)Man
# Procedure, shortened: as §1
# [26] = molecular target: Neu5Ac(a2-3)Gal(b1-4)GlcNAc(b1-3)Gal(b1-3)GlcNAc
# Procedure, shortened: as §1
# [27] = molecular target: Neu5Ac(a2-3)Gal(b1-4)GlcNAc(b1-3)Gal(b1-4)GlcNAc(b1-3)Gal(b1-4)GlcNAc
# Procedure, shortened: as §1
# [28] = molecular target: Neu5Ac(a2-3)Gal(b1-4)GlcNAc(b1-3)Gal(b1-4)GlcNAc(b1-3)GalNAc
# Procedure, shortened: as §1
# [29] = molecular target: Neu5Ac(a2-3)Gal(b1-4)[Fuc(a1-3)]GlcNAc(b1-6)[Neu5Ac(a2-3)Gal(b1-3)]GalNAc
# Procedure, shortened: as §1
# [30] = molecular target: Neu5Ac(a2-6)Gal(b1-4)GlcNAc(b1-3)Gal(b1-4)GlcNAc(b1-6)[Gal(b1-3)]GalNAc
# Procedure, shortened: as §1
# [31] = molecular target: Neu5Ac(a2-6)Gal(b1-4)GlcNAc(b1-6)GalNAc
# Procedure, shortened: as §1
# [32] = molecular target: Neu5Ac(a2-8)Neu5Ac(a2-8)Neu5Ac(a2-3)Gal(b1-4)Glc
# Procedure, shortened: as §1
# [33] = molecular target: Neu5Ac(b2-6)Gal(b1-4)GlcNAc
# Procedure, shortened: as §1
# [34] = molecular target: Neu5Ac9Ac(a2-3)Gal(b1-3)GlcNAc
# Procedure, shortened: as §1
# [35] = molecular target: Neu5Gc(a2-3)Gal(b1-4)[Fuc(a1-3)]GlcNAc
# Procedure, shortened: as §1
# [36] = molecular target: Neu5Gc(a2-6)GalNAc
# Procedure, shortened: as §1
binder,measurement,setting,value
truncCC1G-10077 (Coprinopsis cinerea) (protein) MHHHHHHHHPLPSPGPGWVLIQNGGTGKFLCSTPSGDIGTADGPETVYDYSVQWRFIQREYTGVYHVVNRATGAYLRQIGTSMPSIGLAEENDDELKDWWMLETYDNSEIGLASIISRWTGNVLDHYGGVSVQALDNNTENSYRSWAIIPARDWLTSFSLVNGQGGLCLAAQYAREETRLSTTANVNDFHAQWVFRKPSGSSGYTIQNKYNNHYVGGTSARWELVVCCNKYFGIRNTSTQKYLAIEDGQVTFQDQDMTDRKQCWELCSGRATDTSGNDYDLIYMDDDLLEVMIPWVGDKQGDLKHYIEKRATKKPPKDKGGWQLPAAGLIKKPKFNDIRQLLQELIEQWEWDVVNEEREQIQTLVSIDEAEARRLLGRRPHPDIVAAYQRSRSSTLFRIDRQGYFNIAGDRYVNIQGQYGDDSYFHIALPVGVRFGREQIRRFLRDSLDRSTSVTITPTTCKPPSGGPDYNRDPDSDGDNSWIKWTIAVVGTSAIKHSEL,glycan array binding signal (z-score),[1],3.72
same,glycan array binding signal (z-score),[2],-0.216
same,glycan array binding signal (z-score),[3],2.81
same,glycan array binding signal (z-score),[4],0.519
same,glycan array binding signal (z-score),[5],1.66
same,glycan array binding signal (z-score),[6],3.65
same,glycan array binding signal (z-score),[7],-0.829
same,glycan array binding signal (z-score),[8],-0.664
same,glycan array binding signal (z-score),[9],3.46
same,glycan array binding signal (z-score),[10],3.13
same,glycan array binding signal (z-score),[11],0.359
same,glycan array binding signal (z-score),[12],-0.119
same,glycan array binding signal (z-score),[13],3.74
same,glycan array binding signal (z-score),[14],-0.532
same,glycan array binding signal (z-score),[15],0.374
same,glycan array binding signal (z-score),[16],-0.821
same,glycan array binding signal (z-score),[17],-1.04
same,glycan array binding signal (z-score),[18],-0.242
same,glycan array binding signal (z-score),[19],4.61
same,glycan array binding signal (z-score),[20],-0.15
same,glycan array binding signal (z-score),[21],1.17
same,glycan array binding signal (z-score),[22],0.218
same,glycan array binding signal (z-score),[23],-0.144
same,glycan array binding signal (z-score),[24],0.384
same,glycan array binding signal (z-score),[25],2.91
same,glycan array binding signal (z-score),[26],-0.855
same,glycan array binding signal (z-score),[27],-1.07
same,glycan array binding signal (z-score),[28],0.244
same,glycan array binding signal (z-score),[29],3.72
same,glycan array binding signal (z-score),[30],0.521
same,glycan array binding signal (z-score),[31],3.21
same,glycan array binding signal (z-score),[32],0.249
same,glycan array binding signal (z-score),[33],-1.25
same,glycan array binding signal (z-score),[34],-1.02
same,glycan array binding signal (z-score),[35],3.02
same,glycan array binding signal (z-score),[36],-0.873
